# Reference: PubChem BioAssay AID1851 (National Center for Advancing Translational Sciences (NCATS), 2009)
# The campaign covered roughly 16,000 compounds. About 5,100 (32%) were called active. Another 25% or so got no clear call; they are omitted. This is one part of the list. Unmarked numbers belong to inactive results. The call rests on the fitted dose curve; in most records, active means well fitted curve in the direction sought with a large enough effect; inconclusive means small, poorly fitted or top-dose-only effect, or effect the other way; inactive means no such curve, though single readings can be large or run the other way.
# Target: Cytochrome P450 3A4 (Homo sapiens) (UniProt P08684)
# Sequence (P08684 whole entry, looked up): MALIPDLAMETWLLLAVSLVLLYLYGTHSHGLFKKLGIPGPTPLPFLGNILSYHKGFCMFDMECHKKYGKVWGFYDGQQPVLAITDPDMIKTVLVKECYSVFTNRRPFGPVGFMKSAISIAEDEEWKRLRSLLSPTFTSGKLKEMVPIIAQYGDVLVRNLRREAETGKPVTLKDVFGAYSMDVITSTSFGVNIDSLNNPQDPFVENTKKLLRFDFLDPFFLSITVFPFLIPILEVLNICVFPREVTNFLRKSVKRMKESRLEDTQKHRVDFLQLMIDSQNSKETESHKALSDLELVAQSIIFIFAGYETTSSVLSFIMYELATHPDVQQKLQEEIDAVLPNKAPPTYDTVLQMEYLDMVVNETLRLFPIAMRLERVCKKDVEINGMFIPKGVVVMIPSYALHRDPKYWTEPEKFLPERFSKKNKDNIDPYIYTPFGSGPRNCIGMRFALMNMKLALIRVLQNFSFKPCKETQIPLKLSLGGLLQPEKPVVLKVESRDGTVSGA
# Assay: Cytochrome panel assay with activity outcomes
# Details: recombinant CYP, pro-luciferin dealkylation, luminescence, p450-cyp3a4; series mostly up to 57.1 µM; activity, negative = inhibition: at the top concentration
# On the % scale 0 is the no-effect control and ±100 the full control effect.
Compound,"activity, negative = inhibition",AC50
CC(C)CO/N=C1/[C@H]2O[C@@H]2[C@@H](O)[C@H]2[C@H]1CCn1c(=O)n(-c3ccccc3)c(=O)n12,-14% [at 11.4 µM],
CCn1c(SCC(=O)Nc2nc3ccc(C)cc3s2)nc2c(c1=O)SC(C)C2 (stereo not given),,5.01 µM (active)
O=C(CCc1nc(-c2ccccc2)no1)NCCc1ccccc1,-16.7%,
COc1cccc(Nc2ncc3nc(C)c(=O)n(Cc4cccs4)c3n2)c1,,3.98 µM (active)
OC(CNCc1ccc(F)cc1)(c1ccc(F)cc1)c1ccc(F)cc1,,2 µM (active)
Cn1c(C[C@@H](O)c2nc3ccccc3n2C)nc2ccccc21,-14.4% [at 11.4 µM],
CC(=O)N(C[C@@H](C)C(=O)O)c1c(I)cc(I)c(N)c1I,-6.88% [at 25.6 µM],
CC(=C\C(=O)O)/C(=C/c1ccccc1)C(=O)O,-2.43%,
Cc1nonc1NC(=O)OCCN1CCOC1=O,1.72%,
CCOc1ccc(OCCOc2ncnc3ccccc23)cc1,-3.65% [at 2.29 µM],
Cn1cc(C2=C(c3ccc(Cl)cc3Cl)C(=O)NC2=O)c2ccccc21,,2.51 µM (active)
CCOC(=S)NC(=O)c1sc2ccccc2c1Cl,-1.55%,
CCNc1ncc2nc(-c3ccc(F)cc3)c(=O)n(C)c2n1,7.57%,
Cc1noc(C)c1-c1ccc2ncnc(NCc3cccs3)c2c1,,10 µM (active)
COc1ccc(/C=C(/NC(C)=O)C(=O)O)cc1,4.62% [at 2.29 µM],
CCC(C)NC(=O)NC(=O)N(C1CCCCC1)S(C)(=O)=O (stereo not given),4.9%,
C=CC[C@@H]1C=C[C@H](O/N=C(\C)CCN2CCc3nc(CC)c(CC)cc3C2)[C@H](CO)O1,-75.9% [at 11.4 µM],
COc1ccc(-c2nc3cnc(OC)nc3n(C)c2=O)cc1,,25.1 µM (active)
CCOC(=O)c1cnc(-c2ccccc2)nc1Oc1ccc(Cl)cc1,0.243%,
Cc1ccc(N2CCN(CCC(=O)O)CC2)cc1,-4.63% [at 11.4 µM],
Cc1cc(F)ccc1S(=O)(=O)Nc1ccccc1C(=O)Nc1ccccc1N1CCOCC1,,0.891 µM (active)
CCOc1cc(NC(=S)NCC2CCCO2)c(OCC)cc1NC(=O)c1ccccc1C (stereo not given),,12.6 µM (active)
CN(C)S(=O)(=O)Oc1ccsc1C(=O)Nc1cccc(Cl)c1,,10 µM (active)
CCOC(=O)C1CCN(Cc2cnc(Oc3ccc(OC)cc3)s2)CC1,9.79%,
O=C(O)Cc1sc(-c2ccc(Cl)cc2)nc1-c1ccccc1,-0.953%,

Compound,"activity, negative = inhibition",AC50
COc1cc(CC(=O)O)c(C(C)=O)cc1OC,18.7%,
COc1ccc(C(=O)NN)cc1COc1ccc(Br)cc1,,1.26 µM (active)
N#Cc1cccc(C(c2nnnn2C2CCCC2)N2CCCCCC2)c1 (stereo not given),,5.01 µM (active)
CCOC(=O)c1cc(-c2ccc(Cl)cc2)nc2c1c(C)nn2CCC#N,,25.1 µM (active)
Cc1cccc(CNc2ncnc3ccc(-c4ccoc4)cc23)c1,,3.98 µM (active)
CCOC(=O)C1=C(CN2c3ccccc3CC2C)NC(=O)NC1c1ccccc1 (stereo not given),,15.8 µM (active)
COC(=O)c1ccc(NC(=O)c2ccccc2NS(=O)(=O)c2ccccc2)cc1,,7.94 µM (active)
N=C(N)SCCc1ccncc1,4.88% [at 11.4 µM],
Cc1ccc(/C=N/n2c(-c3cccs3)n[nH]c2=S)cc1,,11.2 µM (active)
CC(O)(P(=O)(O)O)P(=O)(O)O,-6.71% [at 25.6 µM],
CCCc1nn2c(=O)c(C(c3ccc(C)cc3)c3c(O)nc4sc(CCC)nn4c3=O)c(O)nc2s1,-0.554% [at 2.29 µM],
NCCn1c(=O)c(CCc2ccccc2)nc2cncnc21,,15.8 µM (active)
O=C(NCCC1=CCCCC1)C1CCCN(c2nc3ccccc3o2)C1 (stereo not given),,12.6 µM (active)
COC(=O)CN(c1ccccn1)S(=O)(=O)c1ccccc1,-3.69%,
O=C(c1ccc(COc2ccc(F)cc2)o1)n1cccn1,-13.5%,
CCOC(=O)C1CCN(C(=O)c2ccccc2NC(C)=O)CC1,-0.79%,
O=C(NCC1CCCO1)C1CCC(=O)N1CCc1ccccc1 (stereo not given),-13.8%,
CCOc1ccc(NC(=S)N(Cc2ccc(Cl)cc2)Cc2ccco2)cc1,,3.55 µM (active)
COc1ccc(-n2c(=O)c(-c3cccs3)nc3cnc(OC)nc32)cc1,,7.94 µM (active)
COC(=O)C/C=C\[C@@H](C)[C@@H](/C=N\OC[C@@H](O)COCc1ccco1)OC,-28.9% [at 11.4 µM],
C/C(=N\NC(=O)CSCc1ccc(Cl)cc1)c1ccc2c(c1)OCCO2,,14.1 µM (active)
Cc1ccc(OC(=O)N2CCOCC2)cc1,-1.91%,
O=C(CNC(=O)/C(=C\c1ccccc1)NC(=O)c1ccc(Br)cc1)OCc1ccccc1,,0.2 µM (active)
CC(C)=CCC/C(C)=C/CO/N=C1/C[C@@H](O)[C@@H](O)[C@@H]2[C@@H]3C(=O)N(Cc4ccc5c(c4)OCO5)C(=O)[C@H]3CC[C@@H]12,,1.58 µM (active)
COc1ccc(C(=O)NC(=S)NNC(=O)CCc2ccccc2)cc1,,11.2 µM (active)
